Each structure is given as a SMILES string. A number with no mark means an inactive call. No rule for the calls is given here.

This test deals with Pantothenate synthetase (Mycobacterium tuberculosis (strain ATCC 25618 / H37Rv)) (UniProt P9WIL5). Kind of test: Recombinant Mtb pantothenate synthetase (PanC) inhibitors, coupled enzyme, confirmatory (AID 375).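 Also: 0% = full reaction with vehicle and 100% = no enzyme background.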 Particulars: coupled enzyme assay; at 10 µM, hits give high values.
Sequence of Pantothenate synthetase (Mycobacterium tuberculosis (strain ATCC 25618 / H37Rv)) (P9WIL5 whole entry, looked up): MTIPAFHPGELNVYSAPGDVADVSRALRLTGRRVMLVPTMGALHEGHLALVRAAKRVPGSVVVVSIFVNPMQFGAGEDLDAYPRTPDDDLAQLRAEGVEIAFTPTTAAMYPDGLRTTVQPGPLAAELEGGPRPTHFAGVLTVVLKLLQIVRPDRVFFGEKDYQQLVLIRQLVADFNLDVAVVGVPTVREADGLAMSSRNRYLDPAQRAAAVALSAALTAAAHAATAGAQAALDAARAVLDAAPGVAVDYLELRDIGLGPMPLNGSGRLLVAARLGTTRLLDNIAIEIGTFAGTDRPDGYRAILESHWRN
As to `O=C(Cn1c(C(=O)NCC2CCCO2)cc2sccc21)c1ccccc1` (stereo not drawn), the inhibition was 0%. Consider `O=C1CSC(c2cn(-c3ccccc3)nc2-c2cccs2)N1CC1CCCO1` (stereo not drawn), for which the inhibition was 2%. The value for `O=C(NCc1cccnc1)c1ccc2c(c1)OCO2` was 0%. With `Cc1ccc(/C=N/n2nnnc2N)o1`, the inhibition was 0%.

Take `COc1cccc(-c2nnc(NC(=O)c3ccccc3Br)o2)c1`: the inhibition is 0%.

`CC(=O)c1ccc(NC(=O)C2CCN(S(=O)(=O)c3cccc4cccnc34)CC2)cc1`: the inhibition was 4%. The value for `COc1cccc(C=Nc2ccc3c(c2)OCCO3)c1O` was 3%; that for `c1coc(Cn2nnnc2CN2CCN(C3CCCC3)CC2)c1` was 0%. For `O=C(CN(Cc1ccco1)C(=O)CNS(=O)(=O)c1ccc(Cl)cc1)NCc1ccc(F)cc1`, the inhibition was 3%. `CCN(CC)c1nc2nonc2nc1N(CC)CC`: the inhibition was 0%. In the case of `COc1ccccc1NC(=O)CC(NCc1ccccc1)C(=O)O` (stereo not drawn) it was 5%; in that of `O=C1CCNc2cc3ccccc3cc21`, 3%. In the case of `COc1cccc(C(=O)Nc2cccc(C(=O)N3CCOCC3)c2)c1` it was 2%; in that of `Oc1cccc(Nc2nc(NCC3CCCO3)c3ccccc3n2)c1` (stereo not drawn), 1%; in that of `CCCC(=O)N1c2ccccc2NC2=C(C(=O)CCC2)C1c1ccc(F)cc1` (stereo not drawn), 5%. With `OCc1nc(CO)n(Cc2ccccc2)n1`, the inhibition is 0%. The value for `Cc1ccccc1C1CC(c2ccccc2)Nc2ncnn21` (stereo not drawn) was 12%; that for `COc1ccc(CCn2c(-c3ccco3)nc3nc4ccccc4nc32)cc1` was 0%.

The inhibition is the relative decrease from the control value, in per cent.

The values are drawn from PubChem BioAssay.
